Test results taken from PubChem BioAssay (EPA / NIEHS).
Values joined by “and” are separate entries in the source; they are usually repeats but may differ in a detail not shown here. Equal values may be shown once. Active and inactive are the calls of the source. The calls were made as follows: active = hit-call score of the fitted dose curve at least 0.9, where 1 is the maximum; inactive = score below 0.9.

Assay: CCTE_Shafer_MEA_acute_per_network_burst_electrodes_number_mean: CCTE's Neural Acute Assay for Mean Number of Electrodes in a Network Burst, Shafer Lab (AID 2284021);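 also: curves fitted for decreases only so hits reduce electrodes per burst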
Experimental: CCTE_Shafer_MEA_acute assay is conducted using Axion Biosystems 48 well microelectrode array (MEA) plates and Maestro recording system. Each well of the MEA plate contains a grid of 16 microelectrodes embedded in the culture surface. Electrically active cells, such as neurons, can be cultured over the electrodes, and electrical activity in these cells can be recorded extracellularly. The spontaneous firing of neurons is captured from each electrode on a microsecond timescale providing both temporally and spatially precise data. […] The CCTE_Shafer_MEA_acute assay uses primary cultures of rat cortical neurons. As these cultures mature over time, neural networks develop functional activity and form cohesive networks in which electrical activity can be highly coordinated. Baseline 40-minute recordings are made on days post-plating 13 or 15, followed by a secondary 40-minute recording after chemical exposure.CCTE_Shafer_MEA_acute_per_network_burst_electrodes_number_mean is a component of the CCTE_Shafer_MEA_acute assay. It measures the average number of electrodes with activity during a network burst (a temporally-clustered group of action potential firing across multiple electrodes) in a recording in a microelectrode array (MEA) using Axion Biosystems Maestro 768 channel amplifier with the AxIS adaptive spike detector. The recordings before and after chemical treatment are used to calculate a percent change in the mean number of electrodes participating in network bursts in each well.Data from the assay component CCTE_Shafer_MEA_acute_per_network_burst_electrodes_number_mean was analyzed into 1 assay endpoint. This assay endpoint, CCTE_Shafer_MEA_acute_per_network_burst_electrodes_number_mean, was analyzed in the negative analysis fitting direction relative to DMSO as the negative control and baseline of activity. Using a type of functional reporter, gain or loss-of-signal activity can be used to understand electrical activity.
Spontaneous activity in the cortical cultures was recorded using an Axion Biosystems Maestro 768 channel amplifier and Axion Integrated Studios (AxIS) v1.8 (or later) software. The amplifier recorded from all channels simultaneously (gain = 1200 x; sampling rate = 12.5 kHz/channel): raw signals were filtered with a Butterworth band-pass filter (300-5000 Hz), which filters out slower local field potentials leaving only fast potentials, i.e., "spikes", arising from extracellular currents associated with action potentials (Pine 2006; Wheeler and Nam 2011). On-line spike detection of filtered signals was conducted with the AxIS adaptive spike detector, using a threshold of 8x the root mean squared (rms) noise on each channel. Any electrodes with rms noise levels greater than 5 uV were grounded (e.g., no data were recorded). Once grounded, an electrode was grounded for the duration of the experiment. All recordings were conducted at 37 C. Wells were deemed usable if on the day of the exposure >/= 10 electrodes were active (defined as >/= 5 spikes/min). On DIV 13 or 15, a minimum of three wells from one cortical culture preparation were treated with each compound (0.03-40 uM). Prior to recording baseline activity, each mwMEA plate was placed in the Maestro at 37 C and allowed to sit for 20 min while firing rates stabilized. Baseline activity (40 min) was recorded before the addition of each compound. An additional 40 min of spontaneous activity was recorded in the presence of each compound. Changes in network parameters relative to baseline were assessed following compound treatment.

Structure (SMILES) | outcome | AC50
CC(Oc1ccc(Cl)cc1Cl)C(=O)O (stereo not drawn) | inactive | –
Cc1c(F)c(F)c(COC(=O)C2C(/C=C(\Cl)C(F)(F)F)C2(C)C)c(F)c1F (stereo not drawn) | – | 0.145 µM (active)
CCCC1COC(Cn2cncn2)(c2ccc(Cl)cc2Cl)O1 (stereo not drawn) | – | 15.2 µM (active)
N#CC(CCc1ccc(Cl)cc1)(Cn1cncn1)c1ccccc1 (stereo not drawn) | inactive | –
COP(=S)(OC)Oc1nc(Cl)c(Cl)cc1Cl | inactive | –
CNC(=O)ON=CC(C)(C)SC | inactive | –
COC(=O)N(OC)c1ccccc1COc1ccn(-c2ccc(Cl)cc2)n1 | inactive | –
CS/C(C)=N/OC(=O)N(C)SN(C)C(=O)O/N=C(\C)SC | – | 20 µM (active)
COC(=O)C(C)Oc1ccc(Oc2ccc(Cl)cc2Cl)cc1 (stereo not drawn) | inactive | –
CON(C)C(=O)Nc1ccc(Cl)c(Cl)c1 | inactive | –
CCNc1nc(Cl)nc(NC(C)C)n1 | inactive | –
CC(C)(C)c1ccc(CSc2cnn(C(C)(C)C)c(=O)c2Cl)cc1 | – | 1.37 µM (active)
CCOP(=S)(OCC)SCn1c(=O)oc2cc(Cl)ccc21 | – | 20 µM (active)
N#Cc1nn(-c2c(Cl)cc(C(F)(F)F)cc2Cl)c(N)c1S(=O)C(F)(F)F (stereo not drawn) | – | 1.36 µM (active) and 1.28 µM (active)
OC(c1ccc(Cl)cc1)(c1cncnc1)c1ccccc1Cl (stereo not drawn) | – | 2.52 µM (active)
COP(N)(=O)SC (stereo not drawn) | inactive | –
Fc1ccc(Oc2ccnc3cc(Cl)cc(Cl)c23)cc1 | inactive | –
CCCN(CCC)c1c([N+](=O)[O-])cc(S(N)(=O)=O)cc1[N+](=O)[O-] | inactive | –
CC1COC(Cn2cncn2)(c2ccc(Oc3ccc(Cl)cc3)cc2Cl)O1 (stereo not drawn) | inactive | –
CO/C=C(/C(=O)OC)c1ccccc1Oc1cc(Oc2ccccc2C#N)ncn1 | – | 7.21 µM (active)
Cc1ccc(-c2c(Cl)nc(C#N)n2S(=O)(=O)N(C)C)cc1 | inactive | –
COc1ccc(C(c2ccc(OC)cc2)C(Cl)(Cl)Cl)cc1 | – | 6.83 µM (active)
CCCCNC(=O)OCC#CI | – | 20 µM (active)
O=C(O)c1nc(Cl)ccc1Cl | inactive | –
CC(C)Oc1cc(-n2nc(C(C)(C)C)oc2=O)c(Cl)cc1Cl | inactive | –
C#CCOS(=O)OC1CCCCC1Oc1ccc(C(C)(C)C)cc1 (stereo not drawn) | inactive | –
C=CCC1=C(C)[C@@H](OC(=O)[C@@H]2[C@@H](C=C(C)C)C2(C)C)CC1=O | – | 10.8 µM (active)
C=CCC1=C(C)C(OC(=O)C2C(C=C(C)C)C2(C)C)CC1=O (stereo not drawn) | inactive | –
